# According to PMC4336329 (PLoS ONE, 2015):
# About 14,000 (4.5%) of roughly 310,000 compounds showed an effect of 50% or more. The effect is printed as a negative number. The list comes from a sample in which strong results are over-represented; it also holds similar structures and randomly drawn compounds.
# Target: human ether-à-go-go-related gene (hERG) potassium channel (human, UniProt Q12809)
# Experiment: primary screen, population patch clamp on CHO cells stably expressing hERG; higher = less effect of the substance
# 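Further: peak tail current of the secondary pulse compared with the same well before compound.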
# human ether-à-go-go-related gene (hERG) potassium channel, sequence (Q12809 whole entry, looked up): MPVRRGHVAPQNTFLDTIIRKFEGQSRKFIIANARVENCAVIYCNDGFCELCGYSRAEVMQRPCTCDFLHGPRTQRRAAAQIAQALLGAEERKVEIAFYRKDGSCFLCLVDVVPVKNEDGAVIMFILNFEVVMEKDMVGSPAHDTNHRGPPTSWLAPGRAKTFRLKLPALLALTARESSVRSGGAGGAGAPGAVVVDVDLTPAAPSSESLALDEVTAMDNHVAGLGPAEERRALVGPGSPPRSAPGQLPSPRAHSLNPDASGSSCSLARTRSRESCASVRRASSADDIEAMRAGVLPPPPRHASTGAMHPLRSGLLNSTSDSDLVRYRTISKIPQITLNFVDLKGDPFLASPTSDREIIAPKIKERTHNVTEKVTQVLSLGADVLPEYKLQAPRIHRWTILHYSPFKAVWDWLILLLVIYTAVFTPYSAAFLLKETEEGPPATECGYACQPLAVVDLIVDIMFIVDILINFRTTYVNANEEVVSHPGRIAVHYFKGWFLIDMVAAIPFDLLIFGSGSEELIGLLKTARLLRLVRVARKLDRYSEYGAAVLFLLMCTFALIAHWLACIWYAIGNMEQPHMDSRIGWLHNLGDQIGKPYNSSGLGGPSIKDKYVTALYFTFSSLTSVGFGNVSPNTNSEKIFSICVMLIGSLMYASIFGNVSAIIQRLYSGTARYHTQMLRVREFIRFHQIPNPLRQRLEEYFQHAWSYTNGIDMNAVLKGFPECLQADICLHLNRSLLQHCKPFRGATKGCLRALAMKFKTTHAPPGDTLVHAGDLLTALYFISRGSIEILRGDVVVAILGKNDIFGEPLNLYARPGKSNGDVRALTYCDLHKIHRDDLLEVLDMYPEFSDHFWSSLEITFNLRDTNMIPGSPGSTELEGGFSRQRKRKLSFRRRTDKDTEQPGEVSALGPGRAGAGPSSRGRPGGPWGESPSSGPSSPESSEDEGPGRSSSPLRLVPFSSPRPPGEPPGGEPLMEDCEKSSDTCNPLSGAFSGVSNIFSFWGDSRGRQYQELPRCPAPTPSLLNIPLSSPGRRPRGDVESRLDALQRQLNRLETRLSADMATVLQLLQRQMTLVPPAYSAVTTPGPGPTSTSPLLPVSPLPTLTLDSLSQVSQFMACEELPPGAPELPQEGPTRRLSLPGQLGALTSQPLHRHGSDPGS
row,Compound,"hERG current change (%, negative = inhibition) at 10uM [%]"
1,N#CCSc1nnc(-c2cccnc2)n1-c1ccccc1,-7.93
2,O=C(O)CCSc1nnc(COc2ccc([N+](=O)[O-])cc2)n1-c1ccccc1,22.8
3,CSc1ccc(CN2CCN(C(=O)Cc3ccccc3)CC2)cc1,-12.1
4,O=C(c1cc2ncc(CCCl)cn2n1)N1CCCCCC1,8.53
5,COc1cccc(C(=O)N(Cc2ccccc2)Cc2cc3cc4c(cc3[nH]c2=O)OCCO4)c1,-25.3
6,COc1ccc(NC(=O)N2C[C@@H]3C[C@@H](C2)c2cccc(=O)n2C3)cc1,7.74
7,O=C(Nc1c(C(=O)N2CCC(N3CCCCC3)CC2)oc2ccccc12)c1ccc(F)cc1,-65.8
8,CC1CCCC(C)N1CCNC(=O)CCc1nnc2n(Cc3ccccc3)c(=O)c3ccccc3n12 (centres unmarked),-42.6
9,COc1ccc2ccccc2c1CNCc1ccc(C)cc1.O=C(O)C(=O)O,-69.7
10,Cc1nn(-c2ccccc2)c(C)c1NC(=O)COc1ccc([N+](=O)[O-])cc1,-69.4
11,CCOC(=O)[C@H]1[C@H]2COc3ccc(OC)cc3[C@@H]2N2C(=O)CN(Cc3ccc(F)cc3)C(=O)[C@@]12C,-26.5
12,CC(=O)c1c(C)[nH]c(C(=O)CSc2nc3ccccc3c(=O)n2CCCN2CCOCC2)c1C,-15.5
13,CSCC[C@H](NC(=O)c1nn(C)c(=O)c2ccccc12)c1nc2ccccc2[nH]1,-3.07
14,Cc1ccc(NC(=O)COC(=O)c2ccc(Cl)nc2)cc1S(=O)(=O)N1CCCCC1,15.2
15,COc1ccccc1C(c1nnnn1C(C)(C)C)N1CCN(C(=O)c2ccco2)CC1 (centres unmarked),-53.9
16,O=C1c2ccccc2C(=O)N1CCCCN(C(=O)c1ccc([N+](=O)[O-])cc1)c1ccc(Cl)cc1,-3.93
17,CC(Nc1ncnc2sccc12)c1ccccc1 (centres unmarked),-29.8
18,CC(C)(C)C(=O)OCc1nc(-c2ccc(Cl)cc2)cs1,7.41
19,COc1cccc(-n2c(-c3ccco3)nc3nc4ccccc4nc32)c1,18.4
20,CCOC(=O)c1oc2ccccc2c1COC(=O)C(C)NC(=O)c1ccco1 (centres unmarked),-16.5
21,COCC(=O)N1CCC(Oc2ccc(C(=O)N3CCCCCC3)cc2)CC1,12.1
22,Cc1cc(Cl)ccc1C(=O)C1CCCN(C(=O)c2cc(C(C)C)no2)C1 (centres unmarked),-22.7

row,Compound,"hERG current change (%, negative = inhibition) at 10uM [%]"
1,O=C(O)C(Cc1c[nH]c2ccccc12)N1CCS(=O)(=O)CC1 (centres unmarked),16.3
2,O=C(C1CCN(Cc2ccc(Cl)cc2)CC1)N1CCN(Cc2ccc3c(c2)OCO3)CC1,-66.6
3,COCCNc1c2c(nc3ccccc13)CCC2.Cl,-58.5
4,O=C(CNC(=O)c1ccccc1)OCCCOC(=O)CNC(=O)c1ccccc1,11.8
5,CCCCOC(=O)c1ccc(Nc2ccc([N+](=O)[O-])cn2)cc1,14.5
6,CCCc1nc2c(C)cc(C)cc2c(N)c1CC,-59.2
7,Cc1cc(=O)[nH]c(SCCCOc2ccccc2Cl)n1,3.82
8,O=C(CSc1nnc(-c2cccs2)o1)NCc1ccco1,-0.74
9,O=[N+]([O-])c1ccc2c(c1)C(N1CCOCC1)/C(=C/COc1ccc(F)cc1)O2 (centres unmarked),-26
10,Cc1sc(NC(=O)CN2CCN(c3ccccn3)CC2)c(C#N)c1C,2.51
11,COc1cccc2c1Oc1ncccc1N(C(=O)CCC(=O)NCc1ccc(F)cc1)C2,-32.6
12,O=C(CSc1nnc(CNC(=O)c2cccs2)o1)Nc1ccc(Cl)cc1,-4.26
13,O=S(=O)(NCC(c1cccnc1)N1CCN(c2ccccc2)CC1)c1cccs1 (centres unmarked),-60.4
14,COCCNC(=O)/C(C#N)=C/c1ccc(N2CCOCC2)o1,9.87
15,Cc1cc(C)c2nc(N3CCC(C(=O)NCCCN4CC(C)CC(C)C4)CC3)sc2c1 (centres unmarked),-71.8
16,COc1ccc2c(c1)Sc1ccccc1N2CCN(C)C.O=C(O)C(=O)O,-21.3
17,CN(Cc1ccccc1)Cc1c[nH]c2ccccc12,-16.5
18,COc1ccc(S(=O)(=O)N(C)c2ccc(C(=O)NCc3ccncc3)cc2)cc1,-18.8
19,C/C(=N/OCc1ccc(Br)cc1)c1ccccn1,6.29
20,Cc1ccccc1NC(=O)c1[nH]cnc1C(=O)NN,9.21
21,CS(=O)(=O)Nc1ccc(C2=NN(S(=O)(=O)c3ccc(F)cc3)C(c3ccco3)C2)cc1 (centres unmarked),-70.2
22,O=C(Cn1cnc2c(NC(=O)OCc3ccccc3)ncnc21)NCCN1CCOCC1,1.26
